Calls of active or inactive are those of the source. How the source made its calls: active means hit-call score of the fitted dose curve at least 0.9, where 1 is the maximum; inactive means score below 0.9.

The term AC50 denotes the concentration giving half of the maximal activity seen.

Assay [1] can be described thus: ATG_CRE_CIS: Attagene CIS-FACTORIAL HepG2 Assay for human cAMP Responsive Element (CRE) binding protein 3 (AID 2282926). The note with it: HepG2 CRE cis-reporter, Attagene multiplexed mRNA; actives raise or lower the signal. In a few lines:
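Readout: fluorescently labelled reporter transcripts resolved by capillary electrophoresis after RT-PCR, taken 24 h post-dosing in transfected HepG2. Endogenous transcription factor activity drives each cis-element reporter; gain or loss of signal fitted relative to DMSO control.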

The target of assay [2] is CCAAT/enhancer-binding protein beta (Homo sapiens) (UniProt P17676). The experiment in a line: ATG_C_EBP_CIS: Attagene CIS-FACTORIAL HepG2 Assay for human CCAAT/Enhancer Binding Protein (C/EBP) beta (AID 2282927). Conditions: HepG2 Attagene cis-factorial transcription factor reporter; actives raise or lower the signal. In a few lines:
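HepG2, transient MRTU transfection, 24 h treatment. RT-PCR plus CE fluorescence; DMSO negative control, bidirectional fit.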

Assay [3] in a line: ATG_CMV_CIS: Attagene CIS-FACTORIAL HepG2 Assay for human CMV (Internal Marker) (AID 2282928).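 Further: endpoint acts as a background internal control marker rather than a target.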 The note with it: HepG2 CMV promoter reporter, transcription factor profiling; actives raise or lower the signal. In a few lines: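 Bidirectional fits against DMSO are applied to reporter mRNA, read by RT-PCR with capillary electrophoresis, from HepG2 cells exposed 24 h. The endpoint serves as an internal CMV background marker within the cis-factorial reporter panel.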

The nature of assay [4]: ATG_DR4_LXR_CIS: Attagene CIS-FACTORIAL HepG2 Assay for human Liver X Receptor (LXR), DR4 submotif (AID 2282929). Conditions: HepG2 Attagene DR4 cis-reporter, mRNA transcription; actives raise or lower the signal. In a few lines: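 Readout: reporter transcript fluorescence after RT-PCR and capillary electrophoresis, fitted bidirectionally against DMSO controls. Human HepG2 liver cells carried transiently transfected multiplexed reporter constructs; endogenous transcription factor activity measured 24 h post-dosing.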

Assay [5] is described as follows: ATG_AP_1_CIS: Attagene CIS-FACTORIAL HepG2 Assay for human Activator Protein 1 (AP-1) (AID 2282931). Conditions: HepG2 Attagene cis-factorial AP-1 reporter mRNA; actives raise or lower the signal. Summed up:
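Reporter transcripts were measured 24 h after dosing by RT-PCR and capillary electrophoresis of fluorescent fragments. Cells: HepG2 carrying transfected cis-regulated reporter constructs reading endogenous factor activity. Gain or loss fitted against DMSO.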

Assay [6] in a line: ATG_BRE_CIS: Attagene CIS-FACTORIAL HepG2 Assay for human Bone Morphogenetic Protein (BMP) Response Element (BRE) (AID 2282933). The note with it: HepG2 BMP response element reporter, Attagene transcription factor profiling; actives raise or lower the signal. In a few lines:
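Gain- or loss-of-signal was derived by bidirectional fitting against DMSO controls. The signal came from reporter mRNA, measured by RT-PCR and capillary electrophoresis, in HepG2 cells transiently carrying multiple reporter units and dosed for 24 h.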

Assay [7] addresses Retinoic acid receptor alpha (Homo sapiens) (UniProt P10276). The experiment in a line: ATG_DR5_RAR_CIS: Attagene CIS-FACTORIAL HepG2 Assay for human Retinoic Acid Receptor Alpha (RARE), DR5 submotif (AID 2282934).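 On AC50: reporter responds to endogenous RAR alpha beta and gamma in HepG2 not RARA alone.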 The note with it: HepG2 Attagene cis-factorial RARE DR5 reporter, mRNA; actives raise or lower the signal. In a few lines: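 After 24 h of chemical exposure, transiently transfected HepG2 cells were lysed for total RNA; the DR5-regulated reporter transcript was quantified via RT-PCR and capillary electrophoresis, with activity fitted bidirectionally against DMSO.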

For assay [8], the target named is Transcription factor E2F1 (Homo sapiens) (UniProt Q01094). The experiment in a line: ATG_E2F_CIS: Attagene CIS-FACTORIAL HepG2 Assay for human E2F Transcription Factor 1 (AID 2282935). Conditions: HepG2 Attagene cis-reporter, E2F reporter RNA transcripts; actives raise or lower the signal. In a few lines: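 Liver-derived HepG2 cells expressing transfected promoter-driven reporter units received test chemical for 24 hours. Signal gains or losses were fitted bidirectionally against DMSO.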

Assay [9] can be described thus: ATG_E_Box_CIS: Attagene CIS-FACTORIAL HepG2 Assay for human Enhancer Box (E-box) (AID 2282936). Conditions: HepG2 E-box cis-reporter transcription, actives raise or lower the signal. Summed up:
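In this cell-based setup, HepG2 cells bearing transfected promoter-driven reporter units were exposed to chemicals for 24 h; reporter transcripts were amplified, 6-FAM-labelled, cut with HpaI and sized by capillary electrophoresis.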

The nature of assay [10]: ATG_M_61_CIS: Attagene CIS-FACTORIAL HepG2 Assay for M61 Transcription Factor (Internal Marker) (AID 2282937). The note with it: HepG2 Attagene CIS-FACTORIAL M61 internal marker reporter; actives raise or lower the signal. Summed up:
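Readout: fluorescent reporter mRNA fragments resolved by capillary electrophoresis after RT-PCR. Transiently transfected human HepG2 cells carried MRTU constructs reporting endogenous TF activity; 24 h chemical exposure; gain or loss of signal fitted relative to DMSO.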

Assay [11] can be described thus: ATG_EGR_CIS: Attagene CIS-FACTORIAL HepG2 Assay for human Early Growth Response 1 (EGR1) (AID 2282938). Conditions: HepG2 Attagene CIS-FACTORIAL EGR reporter mRNA; actives raise or lower the signal. Summed up:
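Read-out: fluorescent reporter-mRNA fragments resolved by capillary electrophoresis after RT-PCR, 24 h post-dose in transiently transfected HepG2. Endogenous transcription-factor activity reported via cis-element-regulated reporter units; gain or loss fitted relative to DMSO.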

Assay [12] can be described thus: ATG_ERE_CIS: Attagene CIS-FACTORIAL HepG2 Assay for Estrogen Response Element (ERE) (AID 2282940). Conditions: HepG2 ERE cis-reporter, Attagene RNA transcript; actives raise or lower the signal. In a few lines: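 HepG2, transient cis-reporter units, 24 h exposure. RNA isolated, oligo(dT) RT, reporter-specific PCR, FAM extension, HpaI cut, CE detection. Gain/loss-of-signal vs DMSO.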

Assay [13] concerns the target Hepatocyte nuclear factor 3-beta (Homo sapiens) (UniProt Q9Y261). Kind of assay: ATG_FoxA2_CIS: Attagene CIS-FACTORIAL HepG2 Assay for human Forkhead box A2 (FOXA2) (AID 2282942). The note with it: HepG2 cis-reporter transcription factor activity, 24 h; actives raise or lower the signal. In a few lines:
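Readout: fluorescent reporter transcripts resolved by capillary electrophoresis after RT-PCR. Transiently transfected HepG2, 24 h compound exposure, endogenous TF activity at cis promoter elements. Gain or loss of signal fitted relative to DMSO.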

Assay [14] in a line: ATG_FoxO_CIS: Attagene CIS-FACTORIAL HepG2 Assay for human Forkhead box O (FoxO) (AID 2282943). The note with it: HepG2 Attagene cis-reporter, FoxO element, mRNA; actives raise or lower the signal. Summed up: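 Transfected HepG2 reporter cells exposed to test chemical for 24 h; reporter RNA measured by reverse transcription, PCR and fluorescent capillary electrophoresis; curves fitted for increases and decreases against DMSO.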

Assay [15] can be described thus: ATG_GATA_CIS: Attagene CIS-FACTORIAL HepG2 Assay for human GATA Binding Protein (AID 2282944). Conditions: HepG2 GATA cis-element reporter, Attagene multiplex mRNA; actives raise or lower the signal. In a few lines: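 DMSO serves as negative control and baseline for bidirectional fitting of reporter mRNA changes. HepG2 cells bearing transiently transfected cis-promoter reporters were exposed 24 h; transcripts detected via RT-PCR and capillary electrophoresis.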

Assay [16] has as its target Aryl hydrocarbon receptor (Homo sapiens) (UniProt P35869). Kind of assay: ATG_Ahr_CIS: Attagene CIS-FACTORIAL HepG2 Assay for human Aryl Hydrocarbon Receptor (Ahr) (AID 2282930). The note with it: HepG2 AhR cis-factorial reporter transcription; actives raise or lower the signal. In a few lines:
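Endogenous factor activity is tracked through cis-promoter reporter units transfected into HepG2 cells. Transcript levels at 24 h are read by fluorescent RT-PCR and capillary electrophoresis, with activity in either direction scored relative to DMSO.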

Assay [17] in a line: ATG_AP_2_CIS: Attagene CIS-FACTORIAL HepG2 Assay for human Activator Protein 2 (AP-2) (AID 2282932). The note with it: HepG2 AP-2 cis-reporter, Attagene transcription factor profiling; actives raise or lower the signal. In a few lines: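 Liver-derived HepG2 line, cis-reporter system measuring endogenous factors; 24 h dosing; reporter mRNA detected by fluorescent RT-PCR and capillary electrophoresis.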

Assay [18] is described as follows: ATG_Ets_CIS: Attagene CIS-FACTORIAL HepG2 Assay for human Erythroblast Transformation Specific (ETS) (AID 2282941). The note with it: HepG2 ETS cis-reporter transcription, actives raise or lower the signal. Summed up: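 Endogenous transcription factor activity read as reporter mRNA via RT-PCR and capillary electrophoresis, with gain or loss fitted bidirectionally against DMSO. Human HepG2 liver cells, transiently transfected CIS reporter constructs, 24 h exposure.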

Assay [19] in a line: ATG_M_19_CIS: Attagene CIS-FACTORIAL HepG2 Assay for M19 Transcription Factor (Internal Marker) (AID 2282939). The note with it: HepG2 Attagene CIS-FACTORIAL M19 internal marker reporter; actives raise or lower the signal. Summed up:
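Following a 24 h exposure, RNA from transfected HepG2 cells was reverse-transcribed, PCR-amplified with reporter-specific primers, end-labelled with 6-FAM and HpaI-digested before capillary separation. Values represent gain or loss versus DMSO.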

Sequence of Transcription factor E2F1 (Homo sapiens) (Q01094 whole entry, looked up): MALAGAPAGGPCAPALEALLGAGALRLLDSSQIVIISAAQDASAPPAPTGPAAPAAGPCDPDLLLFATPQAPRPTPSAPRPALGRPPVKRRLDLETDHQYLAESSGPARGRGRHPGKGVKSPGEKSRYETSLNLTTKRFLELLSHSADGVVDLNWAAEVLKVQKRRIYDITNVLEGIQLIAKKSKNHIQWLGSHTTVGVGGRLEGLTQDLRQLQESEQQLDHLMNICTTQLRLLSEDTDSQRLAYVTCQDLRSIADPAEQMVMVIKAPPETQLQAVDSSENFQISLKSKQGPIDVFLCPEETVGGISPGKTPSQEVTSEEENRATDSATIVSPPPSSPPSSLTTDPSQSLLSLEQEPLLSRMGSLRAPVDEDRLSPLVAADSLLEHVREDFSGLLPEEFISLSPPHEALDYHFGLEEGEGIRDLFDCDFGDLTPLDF
Sequence of Hepatocyte nuclear factor 3-beta (Homo sapiens) (Q9Y261 whole entry, looked up): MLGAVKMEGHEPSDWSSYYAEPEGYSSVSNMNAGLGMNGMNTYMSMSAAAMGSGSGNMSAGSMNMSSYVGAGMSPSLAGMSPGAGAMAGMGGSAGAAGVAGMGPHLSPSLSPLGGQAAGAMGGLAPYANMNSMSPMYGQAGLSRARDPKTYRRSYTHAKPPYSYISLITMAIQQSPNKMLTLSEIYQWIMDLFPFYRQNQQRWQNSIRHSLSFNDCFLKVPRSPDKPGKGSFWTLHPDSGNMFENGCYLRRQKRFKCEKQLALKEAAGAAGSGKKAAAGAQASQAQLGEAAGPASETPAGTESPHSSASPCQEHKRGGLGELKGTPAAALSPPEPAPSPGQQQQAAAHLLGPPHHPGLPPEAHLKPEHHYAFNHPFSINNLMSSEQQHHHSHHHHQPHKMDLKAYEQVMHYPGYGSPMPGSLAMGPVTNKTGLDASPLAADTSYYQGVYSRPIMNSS
Sequence of Retinoic acid receptor alpha (Homo sapiens) (P10276 whole entry, looked up): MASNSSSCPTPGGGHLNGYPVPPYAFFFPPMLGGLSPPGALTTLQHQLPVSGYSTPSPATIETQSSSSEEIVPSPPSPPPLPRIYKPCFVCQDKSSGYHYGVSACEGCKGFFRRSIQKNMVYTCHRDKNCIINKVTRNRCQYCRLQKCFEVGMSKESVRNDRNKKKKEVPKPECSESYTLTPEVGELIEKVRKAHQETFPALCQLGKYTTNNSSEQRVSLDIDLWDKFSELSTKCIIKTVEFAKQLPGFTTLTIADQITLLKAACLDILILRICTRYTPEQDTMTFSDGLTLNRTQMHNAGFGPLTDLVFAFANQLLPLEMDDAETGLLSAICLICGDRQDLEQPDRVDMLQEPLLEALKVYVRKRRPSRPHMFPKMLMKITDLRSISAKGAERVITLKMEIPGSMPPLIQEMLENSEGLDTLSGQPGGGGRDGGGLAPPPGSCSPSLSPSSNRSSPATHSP
Sequence of CCAAT/enhancer-binding protein beta (Homo sapiens) (P17676 whole entry, looked up): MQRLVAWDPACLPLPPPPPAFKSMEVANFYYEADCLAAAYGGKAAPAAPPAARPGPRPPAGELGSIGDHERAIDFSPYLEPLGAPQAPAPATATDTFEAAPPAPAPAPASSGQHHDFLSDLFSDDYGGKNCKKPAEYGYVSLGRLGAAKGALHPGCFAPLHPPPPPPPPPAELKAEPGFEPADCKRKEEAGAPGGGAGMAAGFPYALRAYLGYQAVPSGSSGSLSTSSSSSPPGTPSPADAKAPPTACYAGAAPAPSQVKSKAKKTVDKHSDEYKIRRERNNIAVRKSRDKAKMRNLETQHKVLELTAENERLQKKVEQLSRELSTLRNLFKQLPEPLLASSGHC
Sequence of Aryl hydrocarbon receptor (Homo sapiens) (P35869 whole entry, looked up): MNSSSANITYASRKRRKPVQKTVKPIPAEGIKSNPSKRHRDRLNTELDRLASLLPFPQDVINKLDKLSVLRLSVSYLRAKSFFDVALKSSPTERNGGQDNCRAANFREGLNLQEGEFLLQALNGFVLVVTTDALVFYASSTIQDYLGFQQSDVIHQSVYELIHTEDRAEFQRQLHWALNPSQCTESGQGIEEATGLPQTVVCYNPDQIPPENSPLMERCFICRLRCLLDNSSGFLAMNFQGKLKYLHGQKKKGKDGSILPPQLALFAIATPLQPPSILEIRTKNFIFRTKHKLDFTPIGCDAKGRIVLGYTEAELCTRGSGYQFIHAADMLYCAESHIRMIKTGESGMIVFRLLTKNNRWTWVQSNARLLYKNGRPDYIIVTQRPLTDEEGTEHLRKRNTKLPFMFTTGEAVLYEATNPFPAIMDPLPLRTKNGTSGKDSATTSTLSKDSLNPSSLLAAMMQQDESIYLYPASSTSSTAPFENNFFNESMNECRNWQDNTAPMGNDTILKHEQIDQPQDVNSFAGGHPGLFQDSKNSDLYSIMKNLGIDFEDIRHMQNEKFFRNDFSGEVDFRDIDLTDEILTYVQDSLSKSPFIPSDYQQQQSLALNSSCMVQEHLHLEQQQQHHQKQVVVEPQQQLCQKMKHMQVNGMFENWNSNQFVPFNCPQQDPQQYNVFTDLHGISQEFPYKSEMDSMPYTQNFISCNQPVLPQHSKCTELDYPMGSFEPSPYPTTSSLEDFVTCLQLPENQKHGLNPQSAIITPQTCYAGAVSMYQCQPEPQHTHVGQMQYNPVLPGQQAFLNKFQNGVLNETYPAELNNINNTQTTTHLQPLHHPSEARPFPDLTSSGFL

With `Nc1cccnc1N`, the compound was called inactive in [1], in assay [2], in assay [3], in assay [6], in assay [8] and in assay [9]. Moreover, the compound was called inactive in [10], in assay [11], in assay [12], in assay [13], in [14] and in [15]. Moreover, the AC50 in [4] was 53.5 µM (active); in assay [5], 16.7 µM (active); in [7], 65.8 µM (active).
`NCC(F)(F)C(F)(F)C(F)(F)C(F)(F)C(F)(F)C(F)(F)F`: the call in [1], in assay [2], in assay [3], in assay [4], in assay [16] and in assay [17] was inactive. For the same compound, the call in [6], in [7], in assay [8], in assay [9], in assay [11] and in assay [12] was inactive. Besides, the call in assay [18], in [13], in assay [14] and in [15] was inactive.
Regarding `O=S(=O)(OCC(F)(F)F)C(F)(F)C(F)(F)C(F)(F)C(F)(F)F`, the result in assay [1], in [2], in [17], in [8], in assay [9] and in assay [10] was inactive. In addition, the call in [11], in assay [19], in assay [12], in assay [18], in assay [13] and in assay [14] was inactive. Besides, the outcome in assay [15] was inactive. Also, the concentration at half-maximal activity (AC50) was 42.3 µM (active) in assay [3]; 104 µM (active) in assay [4]; 48.1 µM (active) in [5]; 58.2 µM (active) in assay [6]; 17.6 µM (active) in assay [7].
Take `CC1CCCCC1`: the compound was classed as inactive in assay [1], in assay [2], in [3], in assay [4], in assay [16] and in [5]. Moreover, the outcome in assay [17], in assay [6], in [7], in [8], in assay [9] and in assay [11] was inactive. Moreover, the result in assay [12], in assay [13], in [14] and in assay [15] was inactive.
In the case of `O=C=Nc1cccc2c(N=C=O)cccc12`, the outcome in assay [1], in [2], in assay [3], in [4], in assay [17] and in [6] was inactive. Moreover, the outcome in assay [7], in assay [8], in assay [9], in assay [11], in assay [19] and in assay [12] was inactive. The compound was classed as inactive in assay [18], in [13], in assay [14] and in assay [15]. Moreover, the AC50 in assay [16] was 4.73 µM (active).
With `CCN(CC)c1ccc2c(c1)Oc1cc(N(CC)CC)ccc1C21OC(=O)c2ccccc21`, the call in assay [1], in assay [2], in [3], in assay [4], in [5] and in assay [17] was inactive. Moreover, the compound was classed as inactive in [6], in assay [7], in [8], in assay [9], in assay [10] and in assay [11]. Besides, the outcome in [18], in [13] and in assay [14] was inactive.
For the compound `CCCCCC/C=C/CCCCCCCC(=O)O`, the result in [1], in assay [2], in assay [3], in assay [4], in [5] and in [17] was inactive. In addition, the call in assay [6], in [7], in assay [8], in assay [9], in [10] and in assay [11] was inactive. In addition, the result in assay [12], in assay [18], in assay [13], in assay [14] and in [15] was inactive.

Values taken from PubChem BioAssay (EPA / NIEHS).
